We go through 49 compounds from PubChem BioAssay AID1671194 (National Center for Advancing Translational Sciences (NCATS), 2021).

Hit rate of the full screen: of about 140,000 compounds, about 240 (0.17%) were called active. Inconclusive results (about 9%) are left out. What follows is part of a selection rich in actives, with near analogues and random picks from the rest. A number with no mark means an inactive call. Calls come from the whole dose curve; as a rule, active = well fitted inhibition curve with a large enough effect; inconclusive = small, poorly fitted or top-dose-only effect; inactive = no such curve, though single readings can be large or run the other way.
Potency is the fitted concentration of half-maximal effect.

The nature of the experiment: Primary qHTS assay for inhibitors of alpha-synuclein gene (SNCA) expression. Note: nearly all actives have a fitted effect of over 45% in size. The note with it: HEK-293 SNCA-luciferase knock-in, luminescence, 24 h; series mostly up to 57.2 µM; activity change, negative = inhibition: at the top concentration. An excerpt: Assay Submitter (PI): Daniel R. Scoles Ph.D.
Department of Neurology, University of Utah, Salt Lake City, Utah
Accumulation of alpha-synuclein is a main underlying pathological feature of Parkinson's disease (PD) and alpha-synucleinopathies, for which lowering expression of the alpha-synuclein gene (SNCA) is a potential therapeutic avenue. Using a cell-based luciferase reporter of SNCA expression we performed a quantitative high throughput screen (qHTS) of 155,885 compounds in dose response. The screening assay was generated using genome editing to insert the luciferase gene downstream and in frame of the SNCA gene in HEK-293 cells (1). A viability counterscreen using GF-AFC was used to eliminate cytotoxic and false positive compounds. After in silico analysis (clustering, removal of frequent hitter nuisance chemotypes), inhibitor compounds from the primary screen were selected for follow up and re-tested at 11-doses in the SNCA-luc cells (luciferase and GF-AFC confirmation), and in CMV-luc expressing cell line to flag general transcriptional repressors.
Described herein are the results of the primary screen for SNCA inhibitors; decrease in luciferase signal (inhibition of the SNCA gene expression) is the desired output for this assay.
1. Dansithong, W., Paul, S., Scoles, D. R., Pulst, S. M., and Huynh, D. P. (2015) Generation of SNCA Cell Models Using Zinc Finger Nuclease (ZFN) Technology for Efficient High-Throughput Drug Screening. PLoS ONE 10, e0136930.
SEQUENCE No. (e.g., 1, 2, 3, etc.); […] (e.g., Cells, Incubation, Reagent, etc.); VALUE; DESCRIPTION
1; Cells; 4 uL; Dispense 1500 HEK-293-SNCA-luc cells/well into Greiner 1536-well white / solid bottom tissue culture treated plate. The plate was covered with metal lids with gas-exchange holes.
2; Incubate; 24 hours; Incubate at 37C, 5% CO2, 95% RH.
3; Compounds; 23 nL; Compounds and controls were transferred via a Kalypsys Pin Tool (Wako USA) equipped with a 1536-slotted pin array. The plate was covered with metal lids with gas-exchange holes.
4; Incubate; 24 hours; Incubate at 37C, 5% CO2, 95% RH.
5; Dispense; 1 uL; Dispense Gly-Phe-7-amino-4-trifluoromethylcoumarin (GF-AFC, prepared at 125 uM in PBS) was added. The plate was covered with metal lids with gas-exchange holes.
6; Incubate; 30 min; Incubate at 37C, 5% CO2.
7; Detector; Fluorescence; Measure fluorescence with ViewLux microplate reader (PerkinElmer) equipped with 405/10 excitation and 540/25 emission filters.
8; Dispense; 3 uL; Dispense ONE-Glo ([…]) lucifase detection reagent was added to each well. Plates were covered with metal lids with gas-exchange holes.
9; Incubate; 15 min; Incubate at room temperature.
10; Detector; Luminescence; Measure luminescence with ViewLux microplate reader (PerkinElmer) equipped with clear filters.
NOTES (numbers refer to sequence above)
1; HEK-293-SNCA-luc were cultured and suspended in phenol-red free DMEM (4.5 g/L glucose, 25 mM HEPES, cat #21063 (Thermo)).
3; Compounds were added to the assay plate in an 11-point intra plate dose response, 1:3 titration in DMSO with a final concentration range of […]. Vehicle-only plates, with DMSO being pin-transferred to every well, were inserted at the beginning of screening runs to confirm expected assay performance. Activity was normalized to wells containing medium only (-100% activity, full inhibition) and SNCA-luc cells treated with DMSO vehicle control (0% activity), contained on the same plate as test samples.
10; Signals were analyzed, and dose-response curves were fit using the Hill equation. Compounds in curve classes -1.1, -1.2, -2.1, -2.2 in the SNCA-luc assay were considered active. Compounds were eliminated from further consideration if also active (curve class -1.1, -1.2, -1.3, -1.4, -2.1, -2.2, -2.3, -2.4) in the GF-AFC cytotoxicity assay.
`CCC(=O)N1CCC2(CC1)OCC(C(=O)NCc1ccccc1)N2C(=O)c1ccc(C)cc1` (centres undefined): the “activity change, negative = inhibition” value is 5.47%.
The same measure, in the same setting: in the case of `O=C1NC2(CCCN([S+](=O)([O-])c3ccccc3)C2)COc2ccccc21` (centres undefined) it was -3.78%.
Take `O=C1CO[C@H]2CN(C3CCC3)C[C@H]2N1Cc1ccc(OC(F)(F)F)cc1`: the “activity change, negative = inhibition” value is -24.4% [at 87.6 µM].
Turning to `Cc1ccc(-c2noc([C@@H]3C[C@@H](O)CN3Cc3cccc(C#N)c3)n2)cc1F`, the “activity change, negative = inhibition” value was 50% [at 87.6 µM].
Same read-out and setting: in the case of `O=C(Nc1ccc([C@H]2OCC(=O)N(Cc3ccc(F)cc3)[C@@H]2CO)cc1)c1cccnc1` it was -11%; in that of `Cc1cccc(C(=O)N2CCC3(CC2)CC(CC(=O)NCc2ccncc2)CCO3)c1` (centres undefined), -5.21%.
Still for that read-out and setting: the result for `Oc1ccccc1CN1CCOC[C@H]1c1ncc(-c2ccc(C(F)(F)F)cc2)[nH]1` reads -16.2% [at 87.6 µM].
Same read-out and setting: in the case of `CCN(CC)CCNC(=O)C1N(C(C)C)C(=O)C12CCCC2` (centres undefined) it was 5.62%.
In the case of `O=S(=O)(c1ccccc1)N1CCC(CCOc2ccccc2)C1` (centres undefined), the “activity change, negative = inhibition” value was -20.6%.
With `Cc1ccc([S+](=O)([O-])N2CCN(C(=O)c3nc4cccnc4n(C4CCCC4)c3=O)CC2)cc1`, the “activity change, negative = inhibition” value was 15%.
Still for that read-out and setting: in the case of `O=C(NCCc1ccccc1)C1=NO[C@@H]2CN(Cc3ccc(F)cc3)C[C@H]12` it was -24% [at 87.6 µM].
With `COc1cccc(-c2ccc(C(=O)N3CCC(C(=O)NCc4cccs4)CC3)cc2)c1`, the “activity change, negative = inhibition” value was 118%.
Take `COc1cccc(-c2cccc(C(=O)N3CCCC3C(=O)NCc3ccccc3Cl)c2)c1` (centres undefined): the “activity change, negative = inhibition” value is 0.109%.
Still for that read-out and setting: in the case of `O=C1[C@@H]2C[C@@H](O)CN2C2(CN(C3CCC3)C2)C(=O)N1Cc1ccccc1` it was -1.96% [at 87.6 µM]; in that of `COc1ccc(Nc2cnc3ccc(-c4ccc(OC)nc4)nn23)cc1`, 16% [at 87.6 µM].
Same read-out and setting: the result for `O=C(CCn1ccn2nc3c(c2c1=O)CCCC3)Nc1ccc(Cl)c(C(F)(F)F)c1` reads 3.6%.
As for `O=C(Cc1ccccn1)N1CCC(C(=O)N2CCC(N3CCCC3=O)CC2)CC1`, the “activity change, negative = inhibition” value is 23%.
Take `O=C(NCCc1ccccc1)c1ccc2nnc(C3CCCC3)n2c1`: the “activity change, negative = inhibition” value is 29.4% [at 87.6 µM].
Still for that read-out and setting: in the case of `O=C(NCc1cccc(F)c1)c1c[nH]c2ncccc12` it was 38.6% [at 87.6 µM]; in that of `COc1ccc(NC(=O)[C@@H]2C[C@@H](c3ccc(F)cc3)N(CCOc3ccccc3)C2)cn1`, -25.5% [at 87.6 µM].
In the case of `CCCCn1c(=O)c(C(=O)N2CCN(C(=O)c3ccccc3)CC2)nc2cccnc21`, the “activity change, negative = inhibition” value was -2.39%.
On the same count and under the same terms, the result for `COCCNC(=O)c1nc2sccn2c1-c1cccc(OC)c1` reads 20.3%; that for `CCOc1ccc(NC(=O)CSc2ncnc3c2sc2ccccc23)cc1`, 15.5%; that for `COCCN1C(=O)N(C)C(=O)C12CCN(Cc1cc(F)ccc1F)C2` (centres undefined), -6.12%.
With `CC1(c2cccnc2)N(CCOc2ccccc2)C(=O)OC12CCN(C(=O)c1cccc(Cl)c1)CC2` (centres undefined), the “activity change, negative = inhibition” value is 1.76%.
Still for that read-out and setting: the result for `O=C1NCCCCCN(C(=O)Cc2ccccc2)[C@@H]2C[C@@H](C(=O)N3CCc4ccccc4C3)C[C@H]12` reads -16.4%; that for `Cc1ccccc1C(=O)N1CCC(C(=O)N2CCC(c3nc4ccncc4[nH]3)C2)CC1` (centres undefined), 6.85%; that for `CC(C)CN(CC1CN(C(=O)Cc2cccs2)CCO1)C(=O)c1cccc2ccccc12` (centres undefined), 10%.
On the same count and under the same terms, the result for `O=C1NC2(Cc3ccccc31)CN([S+](=O)([O-])c1ccccc1)C2` reads -1.01%.
As to `COc1ccccc1CCC(=O)N1C[C@H](N)C[C@H]1C(=O)NC(C)C`, the “activity change, negative = inhibition” value is -20.2%.
Same read-out and setting: in the case of `O=C(c1ccccc1C1CCNC1)N1CCN(C/C=C/c2ccccc2)CC1` (centres undefined) it was -3.29%; in that of `Cn1ncc2c(C(=O)NCc3cccnc3)cc(C(C)(C)C)nc21`, -10.6%.
In the case of `O=C1NC(=NC2CCCC2)C2(CCCN(Cc3ccsc3)C2)N1c1cc(F)cc(F)c1` (centres undefined), the “activity change, negative = inhibition” value was -4.31%.
Consider `Cc1cccc(-c2nc3ccc(C(=O)N4CCCCC4)cc3o2)n1`, for which the Potency was 7.94 µM (active).
With `CCOC(=O)C1(Cc2ccc(F)cc2F)CCCN(Cc2cccc(OC)c2O)C1` (centres undefined), the “activity change, negative = inhibition” value is -6.47%.
For the compound `CCCn1c(NCc2ccc(N(CC)CC)cc2)nc2ccccc21`, the Potency was 17.8 µM (active).
For `CCS(=O)(=O)NCC1(COc2ccc(C(F)(F)F)cn2)C[C@@H](O)[C@@H](O)C1` (some centres undefined), the “activity change, negative = inhibition” value was 4.56% [at 87.6 µM].
On the same count and under the same terms, in the case of `CCCS(=O)(=O)N1CCC(CCOC)(NC(=O)NCC)CC1` it was 12.8%; in that of `Cc1ccc(C(=O)N2CCC3(CC2)NC(=O)N(Cc2ccc(F)cc2)C3=O)cc1`, 7.66%; in that of `Cn1ncc2c(C(=O)NCc3cccs3)cc(-c3ccc(Cl)nc3)nc21`, -4.22%.
For the compound `COCc1nnc(NC(=O)C2c3ccccc3C(=O)N(C3CCCC3)C23CCCC3)s1` (centres undefined), the “activity change, negative = inhibition” value was -14.1%.
The same measure, in the same setting: the result for `CCCNC(=O)C1CCC(Cn2c(=O)c3sccc3n(Cc3ccccc3F)c2=O)CC1` (centres undefined) reads -3.61%.
Take `N#Cc1cccc(-c2c(C(=O)NCCc3ccccc3)nc3sccn23)c1`: the “activity change, negative = inhibition” value was 21.4%.
Still for that read-out and setting: the result for `COCCOCC1(CNS(=O)(=O)c2c(C)noc2C)C[C@@H](O)[C@@H](O)C1` (some centres undefined) reads 4.32% [at 87.6 µM].
Still for that read-out and setting: in the case of `Cc1c(Cl)cccc1NC(=O)N(C)CC1CCOC1` (centres undefined) it was -18.4%; in that of `CCCn1c(NCc2ccccc2F)nc2ccccc21`, 74.8%.
With `Cn1nc(C2CC2)cc1NC(=O)c1ccc(C(F)(F)F)cc1`, the “activity change, negative = inhibition” value was 124% [at 87.6 µM].
Still for that read-out and setting: the result for `COc1ccc(OCC2CCN(CC3(O)CCCNC3)CC2)cc1` (centres undefined) reads 84.6%.
On the same count and under the same terms, the result for `O=C(Cc1ccccn1)N1CCCC(C(=O)N2CCC(c3nc4ncccc4[nH]3)CC2)C1` (centres undefined) reads -25.7%.
